# Test results published in PubChem BioAssay.
# Values joined by “and” are separate entries in the source; they are usually repeats but may differ in a detail not shown here. Equal entries are not always repeated. Active and inactive are the calls of the source.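 Rule for the calls: active = z-score of at least 1.8 in each of two replicates, scored against plate mean and spread of sample wells; inactive = the rest.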
# Test: survival rescue of mitochondrial mutant cells in low glucose, primary screen, MELAS cybrids, Rieske KO mouse fibroblasts, CellTiter-Glo (AID 1508586);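 note: test concentration not given here; z relative to plate mean and SD of compound and empty wells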
# Settings: Rieske KO mouse fibroblast survival, CellTiter-Glo 72 h
row,Structure (SMILES),z-score
1,COc1ccc(C2=NC(c3ccc(Cl)cc3)C(c3ccc(Cl)cc3)N2C(=O)N2CCNC(=O)C2)c(OC(C)C)c1 (centres undefined),0.0375 and 0.393 and 0.654
2,CCC(CO)Nc1nc(NCc2ccccc2)c2ncn(C(C)C)c2n1 (centres undefined),0.0764
3,CCc1cncnc1N1CCN(Cc2nc3ccc(C(F)(F)F)cc3[nH]2)CC1,0.0669
4,NC(N)=NCc1cccc(I)c1,-0.101
5,O=C(O)CNC(=O)C(CS)Cc1ccccc1 (centres undefined),0.154
6,CC(C)(C)[C@]1(O)CCN2C[C@H]3c4ccccc4CCc4cccc(c43)[C@@H]2C1,-0.23
7,COc1ccc(C(=O)NCc2cccnc2)cc1C(=O)NCc1cccnc1,0.414 and 0.0826
8,COc1ccc(-c2ccc(N)[n+](CCCC(=O)O)n2)cc1,0.0476
9,Nc1ccc2ncnc(NCCc3ccc(Oc4ccccc4)cc3)c2c1,-0.135
10,COc1ccccc1N1CCN(CCCCNC(=O)c2ccc3ccccc3c2)CC1,0.134
11,COC(=O)C1=C(C)NC(C)=C(C(=O)OC2CCCN(Cc3ccccc3)C2)C1c1cccc([N+](=O)[O-])c1 (centres undefined),-0.0848
12,CO[C@H]1C[C@@H]2CC[C@@H](C)[C@@](O)(O2)C(=O)C(=O)N2CCCC[C@H]2C(=O)O[C@H]([C@H](C)C[C@@H]2CC[C@@H](O)[C@H](OC)C2)CC(=O)[C@H](C)/C=C(\C)[C@@H](O)[C@@H](OC)C(=O)[C@H](C)C[C@H](C)/C=C/C=C/C=C/1C,0.674
13,CC(C)NC[C@H](O)c1ccc(O)c(O)c1,-0.956

# Test: viability rescue of complex I mutant cybrids, primary screen, cell-based, galactose medium, ATP luminescence (AID 1645843);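 note: positive z means more ATP and so rescue of galactose-driven cybrid death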
# Settings: complex I mutant cybrid cells, 72 h, stronger effect = higher value
row,Structure (SMILES),z-score
1,CCC(CO)Nc1nc(NCc2ccccc2)c2ncn(C(C)C)c2n1 (centres undefined),-0.51 (inactive)
2,CCc1cncnc1N1CCN(Cc2nc3ccc(C(F)(F)F)cc3[nH]2)CC1,-1.37 (inactive)
3,NC(N)=NCc1cccc(I)c1,-0.305 (inactive)
4,O=C(O)CNC(=O)C(CS)Cc1ccccc1 (centres undefined),0.48 (inactive)
5,CC(C)(C)[C@]1(O)CCN2C[C@H]3c4ccccc4CCc4cccc(c43)[C@@H]2C1,-1.48 (inactive) and -1.34 (inactive) and -0.325 (inactive)
6,COc1ccc(C(=O)NCc2cccnc2)cc1C(=O)NCc1cccnc1,0.09 (inactive) and 0.34 (inactive)
7,COc1ccc(-c2ccc(N)[n+](CCCC(=O)O)n2)cc1,0.685 (inactive)
8,COc1ccccc1N1CCN(CCCCNC(=O)c2ccc3ccccc3c2)CC1,-0.51 (inactive)
9,COC(=O)C1=C(C)NC(C)=C(C(=O)OC2CCCN(Cc3ccccc3)C2)C1c1cccc([N+](=O)[O-])c1 (centres undefined),-1.88 (inactive)
10,CO[C@H]1C[C@@H]2CC[C@@H](C)[C@@](O)(O2)C(=O)C(=O)N2CCCC[C@H]2C(=O)O[C@H]([C@H](C)C[C@@H]2CC[C@@H](O)[C@H](OC)C2)CC(=O)[C@H](C)/C=C(\C)[C@@H](O)[C@@H](OC)C(=O)[C@H](C)C[C@H](C)/C=C/C=C/C=C/1C,2.58 (active)
11,CC(C)NC[C@H](O)c1ccc(O)c(O)c1,-1.02 (inactive) and -1.29 (inactive)
